# Experimental data as given in ChEMBL document CHEMBL3988442, “University of Dundee, Small-Polar-MMV Screening Library” (2021).
# In all, about 69,000 compounds went through this assay and about 420 (0.61%) showed an effect of 50% or more. Shown is part of a subset that was picked to be rich in strong results.
# Biological target: T1, Histidine--tRNA ligase (Leishmania infantum) (UniProt A4I591)
# T1 sequence (whole entry): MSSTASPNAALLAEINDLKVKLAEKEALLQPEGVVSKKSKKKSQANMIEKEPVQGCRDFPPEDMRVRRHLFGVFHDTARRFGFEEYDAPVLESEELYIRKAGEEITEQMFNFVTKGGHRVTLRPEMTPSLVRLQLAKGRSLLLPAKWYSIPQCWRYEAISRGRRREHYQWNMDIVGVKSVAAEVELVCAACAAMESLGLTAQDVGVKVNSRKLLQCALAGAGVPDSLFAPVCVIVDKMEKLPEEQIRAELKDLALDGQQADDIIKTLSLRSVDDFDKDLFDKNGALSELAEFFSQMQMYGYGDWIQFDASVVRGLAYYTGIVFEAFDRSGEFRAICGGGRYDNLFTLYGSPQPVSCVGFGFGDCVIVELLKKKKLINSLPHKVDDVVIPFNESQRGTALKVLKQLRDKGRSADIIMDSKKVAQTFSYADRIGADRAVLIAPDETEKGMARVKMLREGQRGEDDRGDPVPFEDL
# Assay: Leishmania infantum Histidine tRNA synthetase (LdHisRS)
# Assay type: functional
# Design: scale not given: in the data most compounds retested in dose-response had high values
# Settings: 30 µM
row,SMILES,Percent Effect [%]
1,CCO[C@@H]1CC[C@H]2[C@H]1OCCN2S(=O)(=O)C1CC1,4.17
2,Cc1ncc(C(=O)N2CC[C@@]3(O)CCN(C(=O)N(C)C)C[C@H]3C2)cn1,10.6
3,Cc1noc(C)c1C(=O)N1CCC(Nc2cccnn2)CC1,60.5
4,Cn1cc(C(=O)N2CCN(Cc3cscn3)CC2)ccc1=O,15.3
5,Cc1c(-c2cc(C(F)(F)F)nc(N3CCC(N)CC3)n2)cnn1C,19.4
6,O=C1NCCN1C1CCCN(Cc2coc(-c3ccc(F)cc3)n2)C1 (centres undefined),24.6
7,Cc1cccc(CO[C@@H]2CC[C@H]3[C@H]2OCCN3Cc2cc(C)on2)n1,22.2
8,CCC1CN(CC(=O)NCCN2CCCC2)c2ccccc2S1 (centres undefined),31.5
9,CC(=O)N1CCO[C@@H]2CN(S(=O)(=O)c3ccc(C)cc3)CC[C@@H]2C1,50.9
10,CC(C)n1nc2c(cc1=O)CN(Cc1nnc(C3CC3)o1)CC2,24.5
11,CC(C)c1nnc(N2C[C@@H]3CC[C@H](C2)N(Cc2ccccc2)C3)s1,59.5
12,CN1C(=O)CO[C@H]2CN(C(=O)c3ccc4c(c3)CCCC4)C[C@@H]21,0
13,O=C(NC1CCCC1)C1Cc2nc(-c3ccsc3)sc2N1CC1CC1 (centres undefined),23.6
14,COc1ccccc1C1(CNCc2cccc(O)c2)CCOCC1,109
15,O=C(O)C1c2nc[nH]c2CCN1Cc1ccc(-c2ccccc2)s1 (centres undefined),28.8
16,CC(=O)N(Cc1noc(C)n1)C1CCN(Cc2ccccc2C#N)C1 (centres undefined),2.7
17,COCC(=O)N1CC[C@H]2N(C)CC[C@@]2(C(=O)Nc2ccccc2)CC1,15.4
18,Cc1nnsc1CN1C[C@@H]2CC[C@H](C1)N(Cc1ccccc1)C2,8.33
19,COc1ccc(C2CC(=O)Nc3nc(N4CCOCC4)sc32)cc1 (centres undefined),105
20,CC(C)OCCN1CCc2cncnc2C1,37.1
21,COc1ccc(CNC(=O)c2ccc(=O)n(C)c2)cc1C,-2.08
22,CNC(=O)[C@H]1CO[C@H]2CCN(Cc3ccc4ccccc4n3)C[C@H]2C1,10.5
23,CNc1[nH]nc(N)c1C(=O)Nc1ccc(OC)cc1,27.5
24,CN(C)CCCN(C)c1nccc(N2CCN[C@H]3CS(=O)(=O)C[C@H]32)n1,12.9
25,COCCN1C[C@H]2CC[C@@H]1CN(Cc1cc(=O)c3cc(C)ccc3[nH]1)C2,40.6
26,COCCOCCNc1cncc(Br)c1,45.5
27,CCC(=O)Nc1cc(Br)cn(C)c1=O,103

row,SMILES,Percent Effect [%]
1,Cn1cc(C(=O)N2CC[C@@H]3[C@@H]2CCN3c2ccccn2)cn1,16
2,Cn1nc2c(cc1=O)CN(Cc1coc(-c3cccs3)n1)CC2,97.6
3,COc1cccn(CC(=O)N2CCCC3(CCOCC3)C2)c1=O,98.9
4,Cc1cccc(CN2C[C@@H]3CN(C4CCOCC4)C[C@@H]3C2=O)c1,19.7
5,CN(C)c1nc2c(c(N3CCc4ccccc4C3)n1)CCNC2,58.6
6,COc1ccnc(N2C[C@@H]3CC[C@H](C2)N(CC2CCC2)C3=O)n1,19.4
7,O=C1CC[C@H]2CN(C3CCOCC3)CC[C@H]2N1CCC1=CCCCC1,15.6
8,Cn1cc(-c2c(C#N)c(N)nc3c2CCc2[nH]ccc2-3)cn1,97.4
9,O=C(c1ccc(S(=O)(=O)NC2CCC2)cc1)N1CC[C@H]2CNC[C@H]21,-8.06
10,O=C(c1ccccn1)N1C[C@H]2CCC[C@@]2(COCC2CCOCC2)C1,10.1
11,CCCC(=O)N1CC[C@@H]2[C@H](CC1)N(Cc1cccnc1)CCS2(=O)=O,17.3
12,Cn1cc(CN2CC[C@@H]3[C@H]2CCC(=O)N3c2ccccc2)cn1,5.56
13,Cc1noc([C@]23COC[C@H]2CN(C(=O)Cc2ccsc2)C3)n1,9.91
14,CCc1ccc(-c2cc(C(F)(F)F)nc(N3CCC(N)CC3)n2)cc1,71
15,Cc1ccc(-c2nnc(CN3CCc4cnc(C)nc4C3)o2)cc1,40
16,Cc1cnccc1CNCc1ccc(OC23CCCN(CC2)C3)cc1 (centres undefined),36.5
17,CCn1nc2c(cc1=O)CN(Cc1nc(-c3cccnc3)no1)CC2,14.7
18,C[C@H](NC(=O)N1CCC(Cc2ccccc2)CC1)C(=O)O,-5
19,CN(C)C(=O)[C@H]1C[C@H]2OCC[C@H]2N(Cc2ccc3c(c2)OCO3)C1,29.4
20,CCOc1ccc(Cl)cc1CNCCCn1ccnc1,9.71
21,CCCn1nc2c(cc1=O)CN(Cc1cc(C)on1)CC2,55.8
22,Cc1ccnc(OC[C@]23COC[C@H]2CN(C(=O)C2=CCCCC2)C3)n1,5.56
23,CCN(Cc1nc2c(cnn2C)c(=O)[nH]1)Cc1ccco1,15.7
24,CNC(=O)CN1CCO[C@H]2CN(CC3CCOCC3)C[C@H]21,32
25,CCc1cc(N2CCC(F)(F)CC2)n2nc(C)c(C)c2n1,61.7
26,CCCOc1ccc(C(=O)N2CC[C@H]3CC[C@@H](C2)N3)cc1Cl,9.17
27,CC(=O)N(Cc1noc(C)n1)C1CCN(Cc2ccc(C#N)cc2)C1 (centres undefined),17.1

row,SMILES,Percent Effect [%]
1,Cn1cccc1C(=O)N1C[C@@H]2CCCO[C@@H]2[C@H](N2CCOCC2)C1,17.5
2,CC(C)NC(=O)c1sc2ccccc2c1[C@H]1CC[C@H](CN)CC1,8.45
3,COc1cccc(CN2CCN(CC(C)C)C(=O)C2C)c1O (centres undefined),98.9
4,Cc1oncc1C(=O)N[C@@H]1CN(c2ncccn2)C[C@@H]2CCCO[C@@H]21,20
5,Cc1ccc(CN2CC[C@@H]3O[C@@H](C(=O)N4CCN(C)CC4)C[C@@H]32)cc1,9.62
6,CN(C)CCO[C@H]1CN(C(=O)c2cccs2)[C@@H]2COC[C@H]12,10.9
7,c1cncc(-c2ccc3c(c2)C2(CC3)CCN(c3nncs3)CC2)c1,53.3
8,Cc1cc(CN2CCN(CC3CC3)[C@@H]3CS(=O)(=O)C[C@@H]32)cc(C)c1O,8.33
9,CCc1cc(N[C@@H]2C[C@H]3CC[C@@H]2C3)n2nccc2n1,25.7
10,Cc1nccc(C2CN(Cc3ccc(-c4ccccc4C(=O)O)o3)C2)n1,12.7
11,N#Cc1cccc(CN2CC[C@@H]3CN(c4ncccn4)CCO[C@@H]3C2)c1,-0.901
12,Cc1ccccc1CN1C[C@@H]2CC[C@H](C1)N(CC1CCC1)C2=O,34.4
13,Nc1cccnc1N1CCC(O)CC1,12.5
14,Cc1ccc(-c2noc(CN3CCc4cncnc4C3)n2)cc1,25.7
15,CC(c1ccccc1)N1Cc2nc(N(C)C)ncc2C1=O (centres undefined),3.54
16,Cc1cc(=O)n(C)cc1NC(=O)NCc1cccc(F)c1,107
17,CO[C@H]1CCN(C(=O)c2ccsc2)[C@@H]2CN(CC3CC3)C[C@H]12,5.77
18,O=C1O[C@@H]2CN(S(=O)(=O)N3CCCC3)C[C@@H]2N1CCc1cccc(Cl)c1,7.29
19,O=C1[C@@H]2CCN(Cc3ccoc3)C[C@@H]2OCCN1Cc1cccnc1,15.3
20,COc1cc(C#N)ccc1OC12CCCN(CC1)C2 (centres undefined),23.1
21,CCS(=O)(=O)N1C[C@H]2CN(Cc3cccnc3)C(=O)[C@H]2C1,0
22,O=C(O)[C@@]12CN(c3cnccn3)C[C@@H]1CN(C1CCCC1)C2,21
23,O=C(c1cccc(F)c1)N1CCN2C[C@H](OCc3cccnc3)C[C@H]2C1,9.49
24,Cc1ccc(-c2nc(CN3CCc4nn(C)c(=O)cc4C3)co2)cc1,107
25,CCCn1nc2c(cc1=O)CN(CC(=O)Nc1cc(C)no1)CC2,18.2
